Bioassay records: PubChem BioAssay, National Center for Advancing Translational Sciences (NCATS)
SMN2 splice up = increases expression of the SMN2 splice variant; HEK293 SMN2-luciferase splicing reporter, luminescence, 30-36 h; Potency, µM (titrated, usually from 46.1 µM), for the others: at the top dose activity change, positive = activation, usual class: activators; 210,000 compounds, 2.8% hits; AID 1458; further: % of control where 0% means no effect; nearly all actives have a fitted effect of over 55% in size
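HEK293 cells carry an SMN2 minigene-luciferase reporter in which exon 7 inclusion puts luciferase in frame. Cells were seeded at 2000 cells/well, attached for 10-12 hours, then exposed to compounds for 30-36 hours at 37C before ONE-Glo luminescence.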
Rab9 promoter act = Rab9 promoter activation; Huh7 Rab9 promoter-luciferase reporter, luminescence, 24 h; Potency, µM (doses to about 9.22 µM), for the others: top-dose activation, negative = inhibition, most hits filed as activators; 320,000 compounds, 2.8% hits; AID 485297; further: % of control where 0% means no effect; nearly all actives have a fitted effect of over 60% in size
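Promoter activation is measured as luciferase luminescence in Huh7 cells stably transfected with a Rab9 promoter–luciferase construct, following 24 h compound exposure at 37 °C and 10 min reagent incubation at ambient temperature.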
FLuc modulator = firefly luciferase modulation, counter-screen for miR-21 project | Potency, µM (highest dose often 57.5 µM), inactives show top-dose activity change, negative = inhibition, actives largely listed as inhibitors | purified FLuc, Km substrates, luminescence inhibition | P08659 | 360,000 compounds, 6.9% hits;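 further: plate controls were vehicle for no effect and reference inhibitor for full effect; nearly all actives have a fitted effect of over 55% in size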
Target sequence (P08659 whole entry, looked up): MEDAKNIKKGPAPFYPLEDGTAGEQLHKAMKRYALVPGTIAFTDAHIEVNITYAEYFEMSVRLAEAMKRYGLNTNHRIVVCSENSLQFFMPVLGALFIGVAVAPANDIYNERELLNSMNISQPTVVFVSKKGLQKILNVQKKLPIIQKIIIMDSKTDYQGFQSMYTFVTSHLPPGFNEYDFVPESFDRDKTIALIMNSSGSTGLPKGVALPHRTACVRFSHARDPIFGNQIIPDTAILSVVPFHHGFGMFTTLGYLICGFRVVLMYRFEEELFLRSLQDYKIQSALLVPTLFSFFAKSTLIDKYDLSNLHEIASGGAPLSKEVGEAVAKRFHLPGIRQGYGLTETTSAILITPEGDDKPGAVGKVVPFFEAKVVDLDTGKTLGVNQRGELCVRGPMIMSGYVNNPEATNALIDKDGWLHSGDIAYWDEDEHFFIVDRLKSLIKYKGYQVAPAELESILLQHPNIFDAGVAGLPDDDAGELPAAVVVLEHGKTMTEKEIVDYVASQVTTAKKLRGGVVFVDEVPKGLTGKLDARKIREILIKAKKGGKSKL
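Biochemical qHTS of compounds, final roughly 60 µM downward over six points, against 10 nM purified firefly luciferase using Km concentrations of substrates (10 uM D-luciferin, 10 uM ATP) in Tris acetate pH 7.5 buffer; luminescence output.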
ELG1 DNA repair = ELG1-dependent DNA repair inhibition; HEK293T ELG1-luciferase reporter, luminescence, 16 h; DNA damage induced by 5-fluorouridine; Potency, µM (doses to about 46.1 µM), for the others: at the highest dose activity change, negative = inhibition, hits mostly inhibitors; 330,000 compounds, 2.3% hits; further: on the % scale 0 is the no-effect control and ±100 the full control effect; nearly all actives have a fitted effect of over 55% in size
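Cells (2,000 per well) received 5-fluorouridine plus test compound or DMSO and were incubated 16 hr at 37 °C, 5% CO2. Luciferase activity was read by luminescence 30 min after ONE-Glo addition; signal suppression marked inhibition of damage-induced ELG1 function.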
ELG1 genotoxic = induces genotoxicity in HEK293T cells with luciferase-tagged ELG1; HEK293T ELG1-luciferase reporter, luminescence, 16 h; 330,000 compounds, 1.3% hits; Potency, µM (series often up to 46 µM), inactives show top-dose activity change, positive = activation, actives largely listed as activators; further: % of control where 0% means no effect; nearly all actives have a fitted effect of over 60% in size
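Genotoxicity was scored as increased ELG1-luciferase reporter signal, measured by ONE-Glo luminescence (30 min, room temperature). Compound or vehicle exposure of the HEK293T reporter cells lasted 16 hr at 37°C.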
NPC1 prom act = activates the NPC1 promoter | AID 485313 | Potency, µM (titrated, usually from 9.22 µM), for the others: at the highest dose activation, actives largely listed as activators | Huh7 NPC1 promoter luciferase reporter, 24 h | 320,000 compounds, 2.4% hits; further: % of control where 0% means no effect; nearly all actives have a fitted effect of over 60% in size
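Readout is luciferase luminescence, reflecting NPC1 promoter activation in stably transfected Huh7 cells after 24 h compound exposure at 37 °C in reduced-serum medium with 10% FBS.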
An asterisk follows results filed as active; ? = inconclusive; . = not tested or not shown; [ ] = remark or other dose. Compounds with a hit are over-represented: about 9.2% of the library has one in this group of screens. The call rests on the fitted dose curve; in most records, active means well fitted curve in the direction sought with a large enough effect; inconclusive means small, poorly fitted or top-dose-only effect, or another doubt; inactive means no such curve, though single readings can be large; an effect the other way counts as inactive or inconclusive. Potency means the concentration at half of the fitted maximal effect.

SMILES | SMN2 splice up | Rab9 promoter act | FLuc modulator | ELG1 DNA repair | ELG1 genotoxic | NPC1 prom act
O=C(Cc1ccc([N+](=O)[O-])cc1)N1CCN(Cc2ccc3c(c2)OCO3)CC1 | . | -4% | 5% | ? | -11% | -7%
CCNCC(O)c1cccc(O)c1 (stereo unspecified) | . | -7% | 8% | -12% | 0% | -3%
N#CCCn1cc(C=C2C(=O)NC(=O)NC2=O)c(-c2ccccc2)n1 | -1% | -1% | ? | 2% | 0% | -1%
CCCOC1CCCN(C(=O)CCc2nnc(Cc3cccc(C)c3)o2)C1 (stereo unspecified) | . | 2.8µM* | 21µM* | ? | ? | ?
CN(C)c1ccc(-[n+]2c(-c3ccccc3)cc(-c3ccccc3)cc2-c2ccccc2)cc1 | -83% | -51% | 1% | 4.6µM* | -25% | -44%
Cc1nc(Cl)sc1C(=O)Nc1ccc2ccccc2c1 | 13µM* | ? | 7.6µM* | ? | ? | 14%
CN(C)c1ccc(NC(=O)CN2C(=O)CN=C(c3ccccc3)c3cc(Cl)ccc32)cc1 | -5% | -4% | 0% | ? | -6% | 1%
O=C1CCCC2C3CC(CN12)C1CCCCN1C3 (stereo unspecified) | 7% | . | . | . | . | .
Cc1nn(CC(C)C)c(Cl)c1C(=O)NC1CCC(C)CC1 (stereo unspecified) | . | 4µM* | 8.5µM* | ? | 9.2µM* | 2.2µM*
C#CCN1C(=O)S/C(=C\c2ccc(N3CCOCC3)cc2C)C1=O | 22% | 2.8µM* | 2.4µM* | ? | ? | ?
CCCOP(=O)(OCCC)c1nc(-c2ccccc2)oc1NCc1ccccc1 | -6% | -1% | 3% | ? | -3% | 1%
CCC(=O)Nc1ccc(C(=O)OCc2ccccc2Cl)cc1 | -14% | ? | 19µM* | ? | 15% | ?
C=CCOC(=O)c1ccccc1N | -2% | 2% | -2% | 2% | 3% | 1%
COCCCn1c(N)c(C(=O)NCc2ccco2)c2nc3ccccc3nc21 | . | -1% | -2% | ? | -1% | -4%
CN(C)C(=O)Oc1ccc2c(c1)O/C(=C\c1ccc(Cl)cc1)C2=O | . | 4.5µM* | ? | ? | ? | ?
C=C[C@@H]1CN2CC[C@H]1CC2[C@H](O)c1ccnc2ccccc12 (stereo partly specified) | -7%[9.22 µM] | . | . | . | . | .
Cc1ccc(-c2cc(C(F)F)n3ncc(C(=O)N4CCC5(CC4)OCCO5)c3n2)cc1 | 1% | -1% | 2% | 18µM* | 0% | -5%
Brc1ccc(-c2csc(N3CCCCC3)n2)cc1 | . | 5% | 9.5µM* | . | . | 1%
O=C(O)/C=C\c1ccc[c]([Sb])c1 | -14%[9.22 µM] | . | . | . | . | .
O=C(O)CCn1cc(C=C2C(=O)NC(=S)NC2=O)c(-c2cccc(Cl)c2)n1 | . | 2% | 21µM* | 10% | 3% | -4%
NS(=O)(=O)c1cc(C(=O)OCC(=O)Nc2ccc3[nH]c(=O)[nH]c3c2)ccc1Cl | . | 1% | 1% | ? | -1% | -2%
Cc1ccc(N/N=C/c2c(O)n(-c3ccccc3)c(=O)[nH]c2=O)cc1 | -54% | 1% | ? | 4.1µM* | ? | -3%
CSc1cccc(CNC(=O)C2CCC(=O)N(Cc3cccc(C(F)(F)F)c3)C2)c1 (stereo unspecified) | . | ? | 17µM* | ? | ? | ?
Cc1cccc(-n2c(/C=C/c3ccccc3O)nc3ccccc3c2=O)c1 | -39% | . | 0% | . | . | .
Cc1ccc2ccccc2c1C | -1% | . | . | . | . | .
SMILES | SMN2 splice up | Rab9 promoter act | FLuc modulator | ELG1 DNA repair | ELG1 genotoxic | NPC1 prom act
C=C1C(O)[C@@H]2O[C@]3(CC[C@H](/C=C/C(C)[C@@H]4CC(C)=CC5(O[C@H](C[C@@](C)(O)C(=O)O)CCC5O)O4)O3)CC[C@H]2O[C@@H]1C(O)CC(C)[C@H]1OC2(CCCCO2)CCC1C (stereo partly specified) | . | . | . | 0.052µM* | -11% | .
ClC1=C(Cl)C2(Cl)C3C(Cl)C(Cl)CC3C1(Cl)C2(Cl)Cl (stereo unspecified) | -11% | . | . | . | . | .
Cc1nc2ccc(OC(=O)c3ccccc3)cc2s1 | . | -4% | 8.5µM* | -5% | -4% | 1%
CCC(Oc1cc(Cl)ccc1Cl)C(=O)N1CCC2(CC1)OCCO2 (stereo unspecified) | . | 1.8µM* | 11µM* | ? | ? | 0.89µM*
CCCCSc1nc2c(cnn2-c2ccccc2)c(=O)n1N | 10µM* | 1.8µM* | 6.7µM* | ? | ? | 2.8µM*
CN1C(=O)C(=Cc2ccc(N3CCCCCC3)cc2)C(=O)N(C)C1=O | . | 0% | 19µM* | ? | 0% | -3%
OC[P+](CO)(CO)CO | 1% | . | . | . | . | .
CC(C)C[C@H]1C(=O)N2CCC[C@H]2[C@]2(O)O[C@](NC(=O)[C@@H]3C=C4c5cccc6[nH]c(Br)c(c56)CC4N(C)C3)(C(C)C)C(=O)N12 (stereo partly specified) | -66% | -4% | 1% | 18µM* | -3% | -5%
COc1cc2c(cc1OC)[C@@]13CCN4C=C5CCO[C@H]6CC(=O)N2[C@@H]1C6[C@H]5C[C@H]43 (stereo partly specified) | -13%[9.22 µM] | . | . | . | . | .
CCC1(C)CC(C(N)=S)CCO1 (stereo unspecified) | . | -5% | ? | -2% | -2% | 2%
CSc1ccc(C(c2c(O)c3ccccc3oc2=O)c2c(C)n(C)n(-c3ccccc3)c2=O)cc1 (stereo unspecified) | -8% | -3% | ? | 9% | 0% | 2%
CC(C)(C)c1ccc(C(=O)Nc2ccc(Cl)cc2C(=O)c2ccccc2)cc1 | -16% | . | -5% | . | . | .
COC(=O)C[C@]1(C(=O)OC)CN(C#N)N(c2ccc(Cl)cc2)C12c1ccccc1-c1ccccc12 | -116% | -33% | 2% | 26µM* | -11% | -39%
COc1cccc(N2C(=O)NC(=O)/C(=C/c3ccc4c(c3)Cc3ccccc3-4)C2=O)c1 | -16% | -3% | 21µM* | ? | 2% | 1%
COc1ccc(OC)c(C(Nc2ccccc2)P(=O)(OC(C)C)OC(C)C)c1 (stereo unspecified) | . | 0% | -1% | ? | -8% | -4%
Cc1nn(C(C)(C)C)c(C)c1/C=N/OC(=O)Nc1ccc(Cl)cc1 | . | -39% | 0.095µM* | ? | -3% | -38%
COc1cc(/C=C/c2nc3ccccc3c(=O)n2-c2ccccc2O)ccc1O | . | 1% | 17µM* | ? | 11% | 1%
CCN(CC)C(=O)c1ccc(NC(=O)c2cn(-c3ccccc3)nc2-c2ccc(OC)cc2)cc1 | . | -1% | -19% | 13µM* | -9% | 1%
CN1C(=O)C(=Cc2c(OCc3cnc(Cl)s3)ccc3ccccc23)C(=O)N(C)C1=O | 3% | ? | 19µM* | -2% | ? | 22%
COc1cccc(N2C(=O)/C(=C/c3ccc(C)o3)C(=O)NC2=S)c1 | . | 9% | 15µM* | 4% | 2% | 1%
